# Measurements from PubChem BioAssay AID651812 (National Center for Advancing Translational Sciences (NCATS), 2012).
# About 650 (31%) of roughly 2,100 compounds were called active. Inconclusive results (about 16%) are left out. The call rests on the fitted dose curve; in most records, active means well fitted inhibition curve with a large enough effect; inconclusive means small, poorly fitted or top-dose-only effect; inactive means flat fitted curve, though single readings scatter. The list shows a part of the results.
# Test: qHTS for inhibitors of Vif-A3G interactions: Cherry picks; further: nearly all actives have a fitted effect of over 80% in size
# Settings: HeLa A3G-eYFP + Vif (tagged APOBEC3G with the HIV-1 protein that degrades it), 24 h; Potency: eYFP fluorescence increase; series mostly up to 36.9 µM
# Source text: The recent discovery and characterization of host restriction factors, which provide a potent defense to invading retroviruses, has provided new targets for antiviral drug development. APOBEC3G (A3G) and APOBEC3F (A3F) are potent cytidine deaminases that block HIV-1 replication; HIV-1 expresses the Vif protein, which counteracts A3G and A3F by binding to them and inducing their proteasomal degradation. The Vif-A3G and Vif-A3F interactions provide two potential targets for development of small molecules which can interfere with the ability of Vif to degrade A3G or A3F. […] To identify inhibitors that can interfere with Vif mediated degradation of A3G and A3F, we have developed Hela cell lines that stably express A3G or A3F tagged with eYFP at the C-terminal end (A3G-eYFP or A3F-eYFP, respectively) and Vif. In the absence of an inhibitor, Vif induces degradation of A3G-eYFP and A3F-eYFP, and the cells are not fluorescent. In the presence of an inhibitor, it is expected that Vif will be unable to degrade A3G-eYFP and/or A3F-eYFP, resulting in an increase in yellow fluorescence. In this assay, Vif A3G was screened against the cherry picks ordered from the MLSMR. NIH Chemical Genomics Center [NCGC] NIH Molecular Libraries Probe Centers Network [MLPCN] MLPCN Grant: MH093245 Assay Submitter (PI): Vinay Pathak, National Cancer Institute
# A3G-Vif cells were harvested from T225 flask and resuspended in phenol free OPTI-MEM medium with 5% FBS. Then 5 uL of 140,000 cells/mL resuspended cells was dispensed into each well of low base Aurora COC 1,536-well plates (black walled, clear bottom) using a Multidrop Combi dispenser. After overnight culture at 37 deg C with 5% CO2, a total of 23 nL of compounds at 5 selected concentrations from the NPC or positive control (2 mM stock of MG132) in DMSO was transferred to each well of the assay plate using a pintool (Kalypsys, San Diego, CA), and the plates were further incubated at 37 deg C with 5% CO2 for 24 hours. After that, the plates were measured on Acumen Explorer (TTP Lab Tech). The fluorescence was detected by 488 nm/Ex and […].
# Potency means the concentration at half of the fitted maximal effect.
row,SMILES,Potency
1,CCCCNC(=O)/C(C#N)=c1\s/c(=C\c2ccccc2OC(F)F)c(=O)n1CCCOC,16.4 µM (active)
2,CN(C)c1ccc(C(=O)c2ccc(N(C)C)cc2)cc1,inactive
3,O=C1NC(=O)N(c2ccc3c(c2)OCO3)C(=O)/C1=C\c1ccc(N2CCCCC2)o1,20.6 µM (active)
4,CC(C)c1ccc(N2C(=O)NC(=O)/C(=C\C=C\c3ccco3)C2=O)cc1,17.7 µM (active)
5,CCN(CC)c1ccc(C=C2C(=O)N(C)C(=S)N(C)C2=O)o1,14 µM (active)
6,COc1ccc(-c2ccc(OC)c(OC)c2OC)cc1,inactive
7,CCCCn1c(O)c(C(=O)/C=C/c2c[nH]c3ccccc23)c(=O)[nH]c1=O,15.8 µM (active)
8,Cc1cccc(-n2c(/C=C/c3c(C)[nH]c4ccccc34)nc3ccccc3c2=O)c1,16.4 µM (active)
9,Cc1cccc(CN2CCCC(C(=O)c3cccc(OC(C)C)c3)C2)n1 (configuration not stated),inactive
10,O=C1CN=C(c2cccc(Br)c2)c2cc(Br)ccc2N1,inactive
11,O=c1[nH]c(CN2CC=C(c3ccccc3)CC2)nc2scc(-c3ccccc3)c12,23.1 µM (active)
12,CCN(CC)c1ccc(/C=C2\C(=O)NC(=S)N(C)C2=O)o1,12.5 µM (active)
13,Cc1cc(N2CCCC2)ccc1C=C(C#N)C#N,7.31 µM (active)
14,Cc1ccc(CNC(=O)c2ccccc2NC(=O)c2nsc3ccccc23)cc1,20.6 µM (active)
15,O=C1NC(=O)N(c2ccc3c(c2)OCO3)C(=O)/C1=C/c1ccc(N2CCCCC2)o1,23.1 µM (active)
16,Nc1ccc2c3c(cccc13)-c1ccccc1-2,4.11 µM (active)
17,C/C(=C\c1ccc(N(C)C)cc1)[N+](=O)[O-],inactive
18,COCCCNC(=O)c1c(NC(=O)c2ccco2)n(Cc2ccccc2)c2nc3ccccc3nc12,inactive
19,NC(=Nc1ccccc1)NN=Cc1c[nH]c2ccccc12,inactive
20,O=C1/C(=C/c2ccc3c(c2)OCO3)SC(=S)N1CCC(=O)N(CCO)c1ccccc1,23.1 µM (active)
21,CCS(=O)(=O)N1N=C(c2cccc(NS(C)(=O)=O)c2)CC1c1ccccc1 (configuration not stated),18.4 µM (active)
22,Cc1cc(N(CCCl)CCCl)ccc1C=Cc1ccncn1,23.1 µM (active)
23,CN1C(=O)C(=Cc2ccc(N3CCOCC3)o2)C(=O)N(C)C1=S,20.6 µM (active)
24,CN1C(=O)/C(=C\c2ccc(N3CCCCC3)o2)C(=O)NC1=S,17.7 µM (active)
25,CC(C)c1ccc(N2C(=O)NC(=O)/C(=C/C=C/c3ccco3)C2=O)cc1,17.7 µM (active)
26,CC(C)CCCn1c(O)c(/C=C2/C=CC=N2)c(=O)[nH]c1=O,23.1 µM (active)
27,CN1C(=O)C(=Cc2ccc(N3CCOCC3)o2)C(=O)N(C)C1=O,23.1 µM (active)
